# Measured values taken from publication PMC7862700, “An all-to-all approach to the identification of sequence-specific readers for epigenetic DNA modifications on cytosine”.
# Key:
# Experiment in all cases: DAPPL (digital affinity profiling via proximity ligation, sequencing); 10 mM Tris-HCl pH 7.5, 50 mM NaCl, 1 mM DTT, 4% glycerol, room temperature, 30 min; GST-TFs on glutathione beads, 16-mer random dsDNA library, 0.1% formaldehyde crosslink after washing; high values mean tight binding
# FLI1 = molecular target: T1, FLI1 (Homo sapiens, UniProt Q01543 1-452); details: protein: recombinant; tags: N-terminal GST; dsDNA, one strand shown
# T1 sequence: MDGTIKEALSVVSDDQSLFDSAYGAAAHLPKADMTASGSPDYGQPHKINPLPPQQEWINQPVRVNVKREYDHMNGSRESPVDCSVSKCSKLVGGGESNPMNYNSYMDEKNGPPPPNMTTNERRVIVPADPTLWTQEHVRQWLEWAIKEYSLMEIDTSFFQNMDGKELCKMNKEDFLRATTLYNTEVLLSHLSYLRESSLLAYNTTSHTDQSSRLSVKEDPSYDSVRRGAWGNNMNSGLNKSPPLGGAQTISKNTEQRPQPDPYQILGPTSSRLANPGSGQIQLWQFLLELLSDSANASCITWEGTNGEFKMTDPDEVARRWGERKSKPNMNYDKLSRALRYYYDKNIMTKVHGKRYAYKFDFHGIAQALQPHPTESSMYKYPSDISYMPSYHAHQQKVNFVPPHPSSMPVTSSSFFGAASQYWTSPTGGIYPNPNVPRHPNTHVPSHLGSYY
# Method in brief: (§1)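 Beads coated with glutathione captured GST-fused human transcription factors that had been expressed in yeast, and the factors were then given DNA barcodes and pooled with a tag-only sample. The pools were incubated with 200 nmole of a random double-stranded 16-mer DNA library in Tris/NaCl/DTT/glycerol buffer for 30 min at room temperature, washed, crosslinked with 0.1% formaldehyde and proximity-ligated with BsaI/T4 ligase at 37 °C for 1 h. PCR amplification and Illumina NextSeq500 sequencing came last. Binding signal is each hexamer's read frequency for a factor divided by its frequency for the tag-only sample.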
# ELK1 = molecular target: T2, ELK1 (Homo sapiens, UniProt P19419 1-428); details: protein: recombinant; tags: N-terminal GST; dsDNA, one strand shown
# T2 sequence: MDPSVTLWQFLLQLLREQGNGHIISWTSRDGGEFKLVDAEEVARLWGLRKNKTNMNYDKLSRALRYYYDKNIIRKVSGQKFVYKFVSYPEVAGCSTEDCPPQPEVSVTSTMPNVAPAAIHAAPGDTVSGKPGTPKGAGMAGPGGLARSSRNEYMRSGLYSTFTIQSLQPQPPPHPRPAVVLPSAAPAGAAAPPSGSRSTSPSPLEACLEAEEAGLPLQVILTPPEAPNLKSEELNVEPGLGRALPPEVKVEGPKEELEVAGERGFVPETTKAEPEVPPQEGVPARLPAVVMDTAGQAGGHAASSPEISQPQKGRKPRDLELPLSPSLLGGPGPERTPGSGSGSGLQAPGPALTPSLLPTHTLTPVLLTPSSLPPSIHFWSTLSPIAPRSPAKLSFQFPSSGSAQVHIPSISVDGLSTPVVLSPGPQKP
# Method in brief: as §1
# GABPA = molecular target: T3, GABPA (Homo sapiens, UniProt Q06546 1-454); details: protein: recombinant; tags: N-terminal GST; dsDNA, one strand shown
# T3 sequence: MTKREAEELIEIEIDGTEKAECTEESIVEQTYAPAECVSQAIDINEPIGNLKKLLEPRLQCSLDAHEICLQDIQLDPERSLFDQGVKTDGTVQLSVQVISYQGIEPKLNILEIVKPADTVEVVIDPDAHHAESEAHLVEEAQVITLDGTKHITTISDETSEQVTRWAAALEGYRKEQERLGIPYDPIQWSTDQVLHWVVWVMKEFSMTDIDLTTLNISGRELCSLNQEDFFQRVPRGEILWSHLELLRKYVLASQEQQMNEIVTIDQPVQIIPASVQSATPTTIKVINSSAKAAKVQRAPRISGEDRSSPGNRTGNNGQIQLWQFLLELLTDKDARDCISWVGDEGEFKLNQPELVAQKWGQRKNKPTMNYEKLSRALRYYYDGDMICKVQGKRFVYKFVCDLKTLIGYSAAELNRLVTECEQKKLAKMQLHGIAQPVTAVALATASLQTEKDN
# Method in brief: as §1
# ERG = molecular target: T4, ERG (Homo sapiens, UniProt P11308 1-479); details: protein: recombinant; tags: N-terminal GST; dsDNA, one strand shown
# T4 sequence: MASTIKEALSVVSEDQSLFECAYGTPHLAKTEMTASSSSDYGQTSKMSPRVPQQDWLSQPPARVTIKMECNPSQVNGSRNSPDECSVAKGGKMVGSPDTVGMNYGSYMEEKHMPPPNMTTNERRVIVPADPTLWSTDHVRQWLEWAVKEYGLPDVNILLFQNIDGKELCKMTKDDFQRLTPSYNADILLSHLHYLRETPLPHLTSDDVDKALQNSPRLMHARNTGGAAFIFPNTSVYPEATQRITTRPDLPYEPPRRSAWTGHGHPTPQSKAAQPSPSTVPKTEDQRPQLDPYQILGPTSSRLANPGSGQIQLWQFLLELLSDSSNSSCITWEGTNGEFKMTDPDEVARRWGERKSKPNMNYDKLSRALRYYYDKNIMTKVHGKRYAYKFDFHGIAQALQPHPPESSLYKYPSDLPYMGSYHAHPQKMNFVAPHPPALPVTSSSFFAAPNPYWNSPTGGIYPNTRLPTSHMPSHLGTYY
# Method in brief: as §1
# ELF1 = ELF1 (Homo sapiens, UniProt P32519 1-619); details: protein: recombinant; tags: N-terminal GST; dsDNA, one strand shown
# Method in brief: as §1
# EHF = molecular target: T5, EHF (Homo sapiens, UniProt Q9NZC4 1-300); details: protein: recombinant; tags: N-terminal GST; dsDNA, one strand shown
# T5 sequence: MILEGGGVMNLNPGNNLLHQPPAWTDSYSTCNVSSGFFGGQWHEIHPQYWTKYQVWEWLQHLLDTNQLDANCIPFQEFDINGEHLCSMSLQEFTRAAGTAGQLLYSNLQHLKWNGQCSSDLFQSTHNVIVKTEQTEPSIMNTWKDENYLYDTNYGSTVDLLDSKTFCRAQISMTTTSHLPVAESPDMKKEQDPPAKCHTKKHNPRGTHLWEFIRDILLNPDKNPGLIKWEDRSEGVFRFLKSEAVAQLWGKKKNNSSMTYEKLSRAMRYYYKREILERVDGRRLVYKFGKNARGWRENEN
# Method in brief: as §1
# SPI1 = SPI1 (Homo sapiens, UniProt P17947 1-270); details: protein: recombinant; tags: N-terminal GST; dsDNA, one strand shown
# Method in brief: as §1
# SPIB = SPIB (Homo sapiens, UniProt Q01892 1-262); details: protein: recombinant; tags: N-terminal GST; dsDNA, one strand shown
# Method in brief: as §1
# ELK3 = molecular target: T6, ELK3 (Homo sapiens, UniProt P41970 1-407); details: protein: recombinant; tags: N-terminal GST; dsDNA, one strand shown
# T6 sequence: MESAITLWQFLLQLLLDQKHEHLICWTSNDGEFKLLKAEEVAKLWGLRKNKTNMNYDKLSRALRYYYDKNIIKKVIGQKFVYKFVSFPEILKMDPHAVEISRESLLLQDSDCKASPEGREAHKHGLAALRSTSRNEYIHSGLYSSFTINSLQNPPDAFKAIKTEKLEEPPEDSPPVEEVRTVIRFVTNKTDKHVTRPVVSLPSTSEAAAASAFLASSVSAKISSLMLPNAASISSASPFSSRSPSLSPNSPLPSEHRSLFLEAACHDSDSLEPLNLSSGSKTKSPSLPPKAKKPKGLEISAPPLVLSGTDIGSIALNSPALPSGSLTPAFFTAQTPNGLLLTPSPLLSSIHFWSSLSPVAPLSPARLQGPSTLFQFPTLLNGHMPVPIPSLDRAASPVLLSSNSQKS
# Method in brief: as §1
# FEV = molecular target: T7, FEV (Homo sapiens, UniProt Q99581 1-238); details: protein: recombinant; tags: N-terminal GST; dsDNA, one strand shown
# T7 sequence: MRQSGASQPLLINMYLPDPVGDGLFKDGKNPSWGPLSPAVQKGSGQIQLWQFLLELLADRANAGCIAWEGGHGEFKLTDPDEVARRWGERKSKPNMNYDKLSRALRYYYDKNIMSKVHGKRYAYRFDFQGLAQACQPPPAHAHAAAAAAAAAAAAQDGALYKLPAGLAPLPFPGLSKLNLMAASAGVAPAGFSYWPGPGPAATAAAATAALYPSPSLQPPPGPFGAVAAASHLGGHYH
# Method in brief: as §1
# ETV5 = ETV5 (Homo sapiens, UniProt P41161 1-510); details: protein: recombinant; tags: N-terminal GST; dsDNA, one strand shown
# Method in brief: as §1
# HSF1 = HSF1 (Homo sapiens, UniProt Q00613 1-529); details: protein: recombinant; tags: N-terminal GST; chain copies: 3; dsDNA, one strand shown
# Method in brief: as §1
# SPIC = molecular target: T8, SPIC (Homo sapiens, UniProt Q8N5J4 1-248); details: protein: recombinant; tags: N-terminal GST; dsDNA, one strand shown
# T8 sequence: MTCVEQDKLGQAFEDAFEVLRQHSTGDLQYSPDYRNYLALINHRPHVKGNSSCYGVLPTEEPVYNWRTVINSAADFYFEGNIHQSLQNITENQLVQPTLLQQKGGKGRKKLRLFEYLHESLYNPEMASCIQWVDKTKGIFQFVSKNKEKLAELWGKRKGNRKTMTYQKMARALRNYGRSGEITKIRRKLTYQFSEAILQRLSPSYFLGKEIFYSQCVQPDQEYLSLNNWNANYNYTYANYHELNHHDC
# Method in brief: as §1
# ELF4 = ELF4 (Homo sapiens, UniProt Q99607 1-663); details: protein: recombinant; tags: N-terminal GST; dsDNA, one strand shown
# Method in brief: as §1
# ELK4 = molecular target: T9, ELK4 (Homo sapiens, UniProt P28324-2 1-405); details: protein: recombinant; tags: N-terminal GST; dsDNA, one strand shown
# T9 sequence: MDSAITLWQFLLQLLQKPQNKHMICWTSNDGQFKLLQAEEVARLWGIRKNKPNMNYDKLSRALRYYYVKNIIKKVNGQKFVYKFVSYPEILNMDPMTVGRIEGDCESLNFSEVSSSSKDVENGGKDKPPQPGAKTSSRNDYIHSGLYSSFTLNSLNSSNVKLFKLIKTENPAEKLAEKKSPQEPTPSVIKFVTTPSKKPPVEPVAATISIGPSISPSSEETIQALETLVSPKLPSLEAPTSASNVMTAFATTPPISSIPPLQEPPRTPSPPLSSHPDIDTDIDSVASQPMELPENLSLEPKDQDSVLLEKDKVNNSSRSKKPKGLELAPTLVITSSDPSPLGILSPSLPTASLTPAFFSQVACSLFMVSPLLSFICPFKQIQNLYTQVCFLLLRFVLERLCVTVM
# Method in brief: as §1
# ETV2 = molecular target: T10, ETV2 (Homo sapiens, UniProt O00321 1-342); details: protein: recombinant; tags: N-terminal GST; dsDNA, one strand shown
# T10 sequence: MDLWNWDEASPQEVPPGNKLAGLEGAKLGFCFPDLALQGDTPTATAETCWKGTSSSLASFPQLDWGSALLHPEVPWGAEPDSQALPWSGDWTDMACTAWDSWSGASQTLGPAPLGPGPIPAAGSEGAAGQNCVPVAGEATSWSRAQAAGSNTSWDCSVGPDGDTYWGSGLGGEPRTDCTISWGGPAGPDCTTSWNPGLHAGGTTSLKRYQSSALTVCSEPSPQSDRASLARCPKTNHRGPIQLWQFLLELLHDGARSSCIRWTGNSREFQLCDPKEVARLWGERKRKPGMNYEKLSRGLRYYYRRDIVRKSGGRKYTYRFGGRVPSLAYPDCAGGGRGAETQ
# Method in brief: as §1
# ELF3 = molecular target: T11, ELF3 (Homo sapiens, UniProt P78545 1-371); details: protein: recombinant; tags: N-terminal GST; dsDNA, one strand shown
# T11 sequence: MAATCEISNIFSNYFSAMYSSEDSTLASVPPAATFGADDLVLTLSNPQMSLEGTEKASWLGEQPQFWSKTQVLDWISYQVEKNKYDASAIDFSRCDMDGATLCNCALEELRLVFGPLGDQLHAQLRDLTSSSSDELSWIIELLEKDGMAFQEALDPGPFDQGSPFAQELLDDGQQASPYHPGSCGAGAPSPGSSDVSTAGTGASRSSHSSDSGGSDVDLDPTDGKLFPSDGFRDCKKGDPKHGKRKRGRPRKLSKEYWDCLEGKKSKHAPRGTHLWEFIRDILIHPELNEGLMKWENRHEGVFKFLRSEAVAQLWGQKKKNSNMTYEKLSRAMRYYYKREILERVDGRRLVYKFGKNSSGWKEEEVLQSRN
# Method in brief: as §1
# CRX = CRX (Homo sapiens, UniProt O43186 1-299); details: protein: recombinant; tags: N-terminal GST; dsDNA, one strand shown
# Method in brief: as §1
# ETV1 = ETV1 (Homo sapiens, UniProt P50549 1-477); details: protein: recombinant; tags: N-terminal GST; dsDNA, one strand shown
# Method in brief: as §1
# ETV1, sequence (P50549 whole entry): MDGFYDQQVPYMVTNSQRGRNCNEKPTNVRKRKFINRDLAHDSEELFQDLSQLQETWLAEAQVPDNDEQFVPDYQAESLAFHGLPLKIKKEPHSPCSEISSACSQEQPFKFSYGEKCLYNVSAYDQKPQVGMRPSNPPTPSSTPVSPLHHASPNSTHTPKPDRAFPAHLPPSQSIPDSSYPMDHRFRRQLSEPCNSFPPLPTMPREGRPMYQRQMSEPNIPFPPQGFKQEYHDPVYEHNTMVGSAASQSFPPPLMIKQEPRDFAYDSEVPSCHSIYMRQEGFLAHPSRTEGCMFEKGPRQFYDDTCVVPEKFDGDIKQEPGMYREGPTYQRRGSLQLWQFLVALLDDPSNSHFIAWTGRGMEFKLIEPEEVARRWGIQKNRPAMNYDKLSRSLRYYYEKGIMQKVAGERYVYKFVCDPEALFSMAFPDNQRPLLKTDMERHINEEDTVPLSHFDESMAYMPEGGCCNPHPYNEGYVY
# ELF4, sequence (Q99607 whole entry): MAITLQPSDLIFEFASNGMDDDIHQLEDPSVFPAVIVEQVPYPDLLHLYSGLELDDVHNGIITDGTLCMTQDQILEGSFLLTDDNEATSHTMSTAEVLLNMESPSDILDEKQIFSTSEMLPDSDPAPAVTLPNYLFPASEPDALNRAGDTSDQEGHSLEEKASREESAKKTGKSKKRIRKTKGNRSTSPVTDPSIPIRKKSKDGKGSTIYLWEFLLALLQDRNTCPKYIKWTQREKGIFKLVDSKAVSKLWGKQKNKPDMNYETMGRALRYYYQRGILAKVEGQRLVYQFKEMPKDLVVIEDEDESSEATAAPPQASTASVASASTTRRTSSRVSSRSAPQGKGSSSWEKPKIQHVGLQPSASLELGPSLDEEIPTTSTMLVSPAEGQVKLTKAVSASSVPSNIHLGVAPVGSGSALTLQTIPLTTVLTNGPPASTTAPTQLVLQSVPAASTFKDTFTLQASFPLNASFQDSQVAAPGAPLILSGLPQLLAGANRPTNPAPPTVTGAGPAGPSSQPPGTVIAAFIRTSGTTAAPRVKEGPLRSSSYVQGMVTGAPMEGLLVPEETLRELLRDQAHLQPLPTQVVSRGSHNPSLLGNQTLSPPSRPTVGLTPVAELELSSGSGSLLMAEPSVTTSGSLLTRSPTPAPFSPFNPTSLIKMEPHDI
# ELF1, sequence (P32519 whole entry): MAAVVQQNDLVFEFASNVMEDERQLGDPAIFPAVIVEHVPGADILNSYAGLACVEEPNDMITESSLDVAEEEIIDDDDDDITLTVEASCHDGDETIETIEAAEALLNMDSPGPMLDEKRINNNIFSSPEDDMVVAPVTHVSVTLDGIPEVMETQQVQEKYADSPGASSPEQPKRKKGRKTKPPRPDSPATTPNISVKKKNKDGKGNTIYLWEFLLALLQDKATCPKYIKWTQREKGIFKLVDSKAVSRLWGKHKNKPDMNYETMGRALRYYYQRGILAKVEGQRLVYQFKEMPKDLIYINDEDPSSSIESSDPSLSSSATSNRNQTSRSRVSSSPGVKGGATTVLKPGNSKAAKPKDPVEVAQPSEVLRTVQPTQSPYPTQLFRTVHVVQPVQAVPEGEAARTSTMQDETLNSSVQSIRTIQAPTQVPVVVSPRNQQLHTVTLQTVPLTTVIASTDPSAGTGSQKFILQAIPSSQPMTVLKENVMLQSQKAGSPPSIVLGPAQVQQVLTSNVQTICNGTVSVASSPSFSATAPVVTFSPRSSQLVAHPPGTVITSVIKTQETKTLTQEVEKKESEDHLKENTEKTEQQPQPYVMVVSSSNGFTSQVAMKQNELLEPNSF
# ETV5, sequence (P41161 whole entry): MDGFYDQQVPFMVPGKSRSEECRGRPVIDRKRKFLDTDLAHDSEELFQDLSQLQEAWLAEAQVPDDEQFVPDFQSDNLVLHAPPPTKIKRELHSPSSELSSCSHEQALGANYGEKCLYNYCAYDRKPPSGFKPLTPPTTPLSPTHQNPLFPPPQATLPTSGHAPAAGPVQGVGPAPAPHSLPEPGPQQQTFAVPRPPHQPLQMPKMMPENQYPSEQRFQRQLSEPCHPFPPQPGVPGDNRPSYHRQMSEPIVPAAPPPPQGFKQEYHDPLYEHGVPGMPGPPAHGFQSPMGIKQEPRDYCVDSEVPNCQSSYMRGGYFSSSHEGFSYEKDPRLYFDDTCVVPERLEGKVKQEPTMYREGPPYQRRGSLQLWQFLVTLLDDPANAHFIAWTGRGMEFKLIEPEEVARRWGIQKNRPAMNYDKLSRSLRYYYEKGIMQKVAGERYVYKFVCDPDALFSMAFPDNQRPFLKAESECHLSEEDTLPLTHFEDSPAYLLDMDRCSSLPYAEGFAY
# SPIB, sequence (Q01892 whole entry): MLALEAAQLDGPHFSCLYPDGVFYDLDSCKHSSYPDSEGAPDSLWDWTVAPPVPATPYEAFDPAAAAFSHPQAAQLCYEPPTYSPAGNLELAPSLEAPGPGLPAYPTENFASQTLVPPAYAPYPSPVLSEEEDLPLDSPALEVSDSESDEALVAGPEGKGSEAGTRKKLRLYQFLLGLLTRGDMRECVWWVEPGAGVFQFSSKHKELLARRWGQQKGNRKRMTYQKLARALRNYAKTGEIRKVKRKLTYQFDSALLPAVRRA
# CRX, sequence (O43186 whole entry): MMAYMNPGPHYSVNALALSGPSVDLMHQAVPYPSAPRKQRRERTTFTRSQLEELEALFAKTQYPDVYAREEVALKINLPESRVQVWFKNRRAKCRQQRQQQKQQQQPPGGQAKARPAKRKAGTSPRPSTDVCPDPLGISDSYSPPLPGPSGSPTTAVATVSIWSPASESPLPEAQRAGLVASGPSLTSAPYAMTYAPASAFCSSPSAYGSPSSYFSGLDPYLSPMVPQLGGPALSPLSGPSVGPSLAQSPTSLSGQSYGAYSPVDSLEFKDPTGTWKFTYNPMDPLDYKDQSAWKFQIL
# HSF1, sequence (Q00613 whole entry): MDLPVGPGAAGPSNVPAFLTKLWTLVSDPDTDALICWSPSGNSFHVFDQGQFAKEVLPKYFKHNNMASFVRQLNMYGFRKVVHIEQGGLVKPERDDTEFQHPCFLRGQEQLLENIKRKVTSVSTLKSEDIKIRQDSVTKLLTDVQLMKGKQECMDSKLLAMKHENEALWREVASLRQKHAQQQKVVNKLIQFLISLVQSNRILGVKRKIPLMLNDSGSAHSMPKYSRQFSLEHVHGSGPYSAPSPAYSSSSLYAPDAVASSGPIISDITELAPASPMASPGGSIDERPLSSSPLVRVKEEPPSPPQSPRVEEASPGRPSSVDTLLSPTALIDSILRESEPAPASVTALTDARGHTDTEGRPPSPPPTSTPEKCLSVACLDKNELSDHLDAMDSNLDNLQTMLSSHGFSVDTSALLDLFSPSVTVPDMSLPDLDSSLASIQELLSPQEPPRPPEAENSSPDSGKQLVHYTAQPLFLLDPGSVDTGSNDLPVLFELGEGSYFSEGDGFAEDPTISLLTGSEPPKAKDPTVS
sequence,measurement,setting,value
TTTGAT,binding signal,FLI1,"1.37 fold enrichment (6-mer frequency, TF over GST control)"
same,binding signal,ELK1,"1.36 fold enrichment (6-mer frequency, TF over GST control)"
same,binding signal,GABPA,"1.26 fold enrichment (6-mer frequency, TF over GST control)"
same,binding signal,ERG,"1.3 fold enrichment (6-mer frequency, TF over GST control)"
same,binding signal,ELF1,"1.23 fold enrichment (6-mer frequency, TF over GST control)"
same,binding signal,EHF,"1.25 fold enrichment (6-mer frequency, TF over GST control)"
same,binding signal,SPI1,"1.22 fold enrichment (6-mer frequency, TF over GST control)"
same,binding signal,SPIB,"1.31 fold enrichment (6-mer frequency, TF over GST control)"
same,binding signal,ELK3,"1.12 fold enrichment (6-mer frequency, TF over GST control)"
same,binding signal,FEV,"1.17 fold enrichment (6-mer frequency, TF over GST control)"
same,binding signal,ETV5,"1.23 fold enrichment (6-mer frequency, TF over GST control)"
same,binding signal,HSF1,"1.37 fold enrichment (6-mer frequency, TF over GST control)"
same,binding signal,SPIC,"1.26 fold enrichment (6-mer frequency, TF over GST control)"
same,binding signal,ELF4,"1.22 fold enrichment (6-mer frequency, TF over GST control)"
same,binding signal,ELK4,"1.2 fold enrichment (6-mer frequency, TF over GST control)"
same,binding signal,ETV2,"1.22 fold enrichment (6-mer frequency, TF over GST control)"
same,binding signal,ELF3,"1.18 fold enrichment (6-mer frequency, TF over GST control)"
same,binding signal,CRX,"1.6 fold enrichment (6-mer frequency, TF over GST control)"
same,binding signal,ETV1,"1.25 fold enrichment (6-mer frequency, TF over GST control)"
